Records with an inconclusive call do not appear. Unmarked numbers belong to inactive results. Active and inactive are the calls of the source. Unless noted, calls come from the whole dose curve.

A short description of experiment [1]: qHTS assay to identify small molecule agonists of the vitamin D receptor (VDR) signaling pathway - cell viability counter screen (AID 743224; active = well fitted curve in the direction sought with a large enough effect in the repeat runs; an effect the other way counts as inactive or inconclusive; note: series mostly up to about 63 µM; % is set by controls: 0 for no effect and ±100 for the full control effect; nearly all actives have a fitted effect of over 50% in size). In short, it runs like this:
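Viability is measured in the same wells as the VDR-bla reporter assay: after 16 h compound treatment and 2 h substrate loading, CellTiter-Glo is added and luminescence read 30 min later.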

A short description of experiment [2]: qHTS assay to identify small molecule antagonists of the vitamin D receptor (VDR) signaling pathway - cell viability counter screen (AID 743225; active = well fitted curve in the direction sought with a large enough effect in the repeat runs; an effect the other way counts as inactive or inconclusive; note: % is set by controls: 0 for no effect and ±100 for the full control effect; nearly all actives have a fitted effect of over 50% in size). A digest of the protocol: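 Compounds were pinned onto VDR-bla HEK 293T cells together with 1-alpha,25-dihydroxyvitamin D3 at 3 nM final. After 16 h at 37C and 5% CO2 plus the reporter readout, cell viability was measured by CellTiter-Glo luminescence (30 min, room temperature).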

A short description of experiment [3]: qHTS assay to identify small molecule agonists of the NFkB signaling pathway - cell viability counter screen (AID 1159515). For activity, negative = cytotoxic: series mostly up to about 61 µM; % is set by controls: 0 for no effect and ±100 for the full control effect. Note: nearly all actives have a fitted effect of over 55% in size. Note: potency is the fitted concentration of half-maximal effect. A digest of the protocol: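 Multiplexed viability readout: after the 5 hr compound exposure and 1.5 hr FRET substrate step, CellTiter-Glo reagent went into the same NFkB-bla ME-180 wells; ATP luminescence was measured after 30 min at room temperature.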

Experiment [4] can be described thus: qHTS assay to identify small molecule agonists of the endoplasmic reticulum stress response signaling pathway (AID 1159516; active = well fitted activation curve with a large enough effect in the signal ratio in the repeat runs, not every such curve was filed as active; the % refers to the signal ratio; note: % is set by controls: 0 for no effect and ±100 for the full control effect). In short, it runs like this: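 Tox21 10K library screened in quantitative HTS format on ESRE-bla HeLa cells, a beta-lactamase reporter under ER stress response element control; 5 hr treatment, FRET read.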
Experiment [5] in a line: qHTS assay to identify small molecule antagonists of the retinoid-related orphan receptor gamma (ROR-gamma) signaling pathway - cell viability counter screen (AID 1159520; active = well fitted curve in the direction sought with a large enough effect in the repeat runs; an effect the other way counts as inactive or inconclusive; note: % is set by controls: 0 for no effect and ±100 for the full control effect; nearly all actives have a fitted effect of over 50% in size). In short, it runs like this:
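Cytotoxicity was read from cellular ATP (CellTiter-Glo luminescence) after 16 hr at 37 C with 1 uM doxycycline induction. The inducer was added 2 hr after compound transfer to Tet-on ROR gamma CHO cells.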

The nature of experiment [6]: qHTS assay to identify small molecule agonists of the AP-1 signaling pathway - cell viability counter screen (AID 1159525). Note: nearly all actives have a fitted effect of over 55% in size. Note: potency is the fitted concentration of half-maximal effect. In short, it runs like this:
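Luminescent ATP readout (Cell Titer Glo, 30 min RT), normalised to DMSO and tetra n-octyl ammonium bromide controls. Cells were ME-180 AP-1-bla in 0.5% dialyzed FBS Opti-MEM, with a 5 h, 37 °C compound exposure.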

Experiment [7] can be described thus: qHTS assay to identify small molecule agonists of the AP-1 signaling pathway (AID 1159526). Note: % is set by controls: 0 for no effect and ±100 for the full control effect.
Experiment [8] has as its target Retinoic acid receptor RXR-alpha (Homo sapiens) (UniProt P19793). Nature of the experiment: qHTS assay to identify small molecule agonists of the RXR signaling pathway (AID 1159527). Note: % is set by controls: 0 for no effect and ±100 for the full control effect; nearly all actives have a fitted effect of over 35% in size. In short, it runs like this:
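Using 9-cis retinoic acid as the reference agonist, chemicals were tested in HEK 293T cells […] for 16 hr; substrate loading lasted 2 hr at room temperature.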

A short description of experiment [9]: qHTS assay to identify small molecule agonists of the endoplasmic reticulum stress response signaling pathway - cell viability counter screen (AID 1159517). Note: series mostly up to about 61 µM; % is set by controls: 0 for no effect and ±100 for the full control effect; nearly all actives have a fitted effect of over 50% in size. A digest of the protocol: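 Cells, HeLa ESRE-bla; density, 1,500/well; dosing, 5 hr at 37 C, 5% CO2; readout, CellTiter-Glo luminescence after 30 min RT.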
Experiment [10] has as its target Nuclear receptor ROR-gamma (Homo sapiens) (UniProt P51449). In words: qHTS assay to identify small molecule antagonists of the retinoid-related orphan receptor gamma (ROR-gamma) signaling pathway (AID 1159521; active = well fitted curve in the direction sought with a large enough effect in the repeat runs; an effect the other way counts as inactive or inconclusive). In short, it runs like this: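 Test compounds were applied to Tet-on RORγ CHO cells 2 h ahead of doxycycline hyclate (1 uM final). Luciferase reporter activity was quantified by luminescence after 16 h at 37 C and 5% CO2.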

Chain of Retinoic acid receptor RXR-alpha (Homo sapiens) (P19793 whole entry, looked up): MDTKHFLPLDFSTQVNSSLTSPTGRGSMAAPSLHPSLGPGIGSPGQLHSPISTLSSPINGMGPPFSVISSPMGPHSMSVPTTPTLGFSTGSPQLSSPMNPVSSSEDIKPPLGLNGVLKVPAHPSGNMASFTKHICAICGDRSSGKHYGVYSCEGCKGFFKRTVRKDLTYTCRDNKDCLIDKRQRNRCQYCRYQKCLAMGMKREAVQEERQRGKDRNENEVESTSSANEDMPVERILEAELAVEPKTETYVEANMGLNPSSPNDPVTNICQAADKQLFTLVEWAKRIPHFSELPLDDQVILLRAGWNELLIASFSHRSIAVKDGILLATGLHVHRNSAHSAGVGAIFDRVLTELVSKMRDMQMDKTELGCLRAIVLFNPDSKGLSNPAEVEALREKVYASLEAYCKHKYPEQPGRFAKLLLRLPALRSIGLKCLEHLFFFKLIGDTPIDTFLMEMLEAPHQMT

As for `CC1OC(=O)C(C)OC1=O` (stereo unspecified), the Potency entry in experiment [1], in experiment [2], in [3], in experiment [4], in experiment [5] and in experiment [6] was “inactive” throughout. The Potency entry in experiment [7] and in experiment [8] was “inactive” each time.
For the compound `O=C(OCCCCCCOC(=O)c1ccccc1)c1ccccc1`, the Potency entry in experiment [3], in experiment [9], in [5], in experiment [10] and in [6] was “inactive” each time.
Regarding `COc1cc2nc(Cl)nc(N)c2cc1OC`, the Potency result in [2], in experiment [3], in experiment [4], in experiment [5], in experiment [6] and in experiment [7] was “inactive” throughout. Further, the Potency result in [8] is “inactive”.
As to `COCCCN1CCC(NC(=O)c2cc(Cl)c(N)c3c2OCC3)CC1`, the Potency entry in experiment [1], in [2], in experiment [3], in experiment [4], in [5] and in [6] was “inactive” throughout. For the same compound, the Potency result in [7] and in experiment [8] was “inactive” in each case.
Consider `O=C(O)C(S)C(S)C(=O)O` (stereo unspecified), for which the Potency entry in experiment [3], in experiment [4], in experiment [5], in experiment [6], in [7] and in experiment [8] was “inactive” throughout.
`CCCCCCCC#N`: the Potency result in [2], in [3], in [9], in experiment [5], in experiment [10] and in experiment [6] was “inactive” throughout.
For `CCC(C)(C)CC`, the Potency result in [3], in experiment [4], in experiment [5], in [10] and in experiment [8] was “inactive” in each case.
Turning to `Cn1c(=O)cc(Oc2ccc(F)cc2F)c2cnc(NCC(C)(C)O)nc21`, the Potency entry in experiment [2], in [3], in [4], in experiment [5], in experiment [6] and in [7] was “inactive” each time.
For `NC(N)=NCCC[C@H](N)C(=O)O`, the viability change, negative = cytotoxic in [2] was -1.77% [at 6.95 µM]. Also, the activity, negative = cytotoxic in experiment [3] was 7.11% [at 6.95 µM]. Further, the activation in [4] is 0.874% [at 6.95 µM]; in experiment [7], 2.4% [at 6.97 µM]; in experiment [8], 7.8% [at 6.98 µM]. Besides, in [5], the activity, negative = cytotoxicity was 0.0529% [at 8.39 µM]. Also, in [10], the activity change, negative = inhibition is -5.21% [at 8.39 µM].
Turning to `CCO[Si](CCCCl)(OCC)OCC`, the Potency result in experiment [2], in experiment [3], in experiment [4], in experiment [5], in experiment [6] and in experiment [7] was “inactive” in each case. For the same compound, the Potency entry in experiment [8] was “inactive”.
As to `O[C@@H](COc1cccc2ncccc12)CN1CCN(C2c3ccccc3[C@@H]3[C@H](c4ccccc42)C3(F)F)CC1` (stereo partly specified), the Potency entry in [3], in [4], in experiment [5], in [10] and in [7] was “inactive” throughout.
As to `CN1CCC(N(Cc2cccs2)c2ccccc2)CC1`, the Potency entry in experiment [2], in experiment [3], in experiment [4], in experiment [5], in [10] and in [6] was “inactive” throughout.
As for `C#Cc1cccc(Nc2ncnc3cc(OCCOC)c(OCCOC)cc23)c1`, the Potency entry in experiment [2], in experiment [3], in experiment [4], in [5] and in experiment [6] was “inactive” in each case.
Regarding `Clc1ccc2c(c1)CCc1cccnc1C2=C1CCNCC1`, the Potency entry in experiment [3], in [4], in [5], in experiment [10] and in experiment [7] was “inactive” in each case.
Consider `C=CCOc1ccccc1OCC(O)CNC(C)C` (stereo unspecified), for which the Potency entry in experiment [1], in [3], in [4], in experiment [5], in experiment [6] and in [8] was “inactive” in each case.
In the case of `COc1cc(C(=O)OCCCN2CCCN(CCCOC(=O)c3cc(OC)c(OC)c(OC)c3)CC2)cc(OC)c1OC`, the Potency result in experiment [3], in experiment [4], in experiment [10], in experiment [6] and in [7] was “inactive” throughout.
Turning to `NC(=O)C(c1ccccc1)(c1ccccc1)[C@@H]1CCN(CCc2ccc3c(c2)CCO3)C1`, the Potency result in [3], in [4], in experiment [5], in [6] and in experiment [7] was “inactive” each time.
Consider `CN(Cc1ccc(C(C)(C)C)cc1)Cc1cccc2ccccc12`, for which, in experiment [3], the Potency is 21.3 µM (active). Also, the Potency entry in experiment [9], in experiment [5] and in experiment [10] was “inactive” in each case.
As for `OC(CN1CCC(Cc2ccc(F)cc2)CC1)c1ccc(Cl)cc1` (stereo unspecified), the Potency entry in experiment [3], in experiment [4], in experiment [5] and in [6] was “inactive” in each case.
Take `CCCCC`: the Potency result in experiment [1], in experiment [3], in experiment [9], in experiment [5], in [10] and in [7] was “inactive” throughout. For the same compound, the Potency entry in [8] was “inactive”.
`CC(C)(C)OCC1CO1` (stereo unspecified): the Potency result in experiment [2], in [3], in experiment [4], in experiment [5], in experiment [6] and in experiment [7] was “inactive” throughout. For the same compound, the Potency entry in experiment [8] was “inactive”.
In the case of `CC(C)Cc1ccc(C(C)C(=O)OCc2ccccn2)cc1` (stereo unspecified), the Potency entry in experiment [1], in [2], in [3], in [4], in [5] and in experiment [7] was “inactive” in each case. In [6], the Potency was 0.239 µM (active).
Regarding `O=C(O)CC(=O)C(=O)O`, the Potency entry in experiment [2], in experiment [3], in experiment [4], in [5], in experiment [6] and in experiment [7] was “inactive” in each case. Besides, in experiment [8], the Potency entry is “inactive”.
On to `OCCN1CCN(CCCN2c3ccccc3C=Cc3ccccc32)CC1`, for which the Potency result in [1], in experiment [2], in [3], in [4], in experiment [5] and in [6] was “inactive” in each case. Also, the Potency result in [7] and in experiment [8] was “inactive” each time.

These data come from PubChem BioAssay (Tox21).
